Results from PubChem BioAssay (Tox21).
“And” between values parts separate entries of the source, which are not always exact repeats. Identical values can stand only once. Inconclusive results are not listed. A structure can be active in one record and inactive in another. The source made the active and inactive calls. Calls follow the shape of the dose curve; as a rule, active = well fitted inhibition curve with a large enough effect in the repeat runs; inconclusive = weak or mixed curves; inactive = no such curve, though single readings can be large or run the other way.

Target: Cytochrome P450 2C19 (Homo sapiens) (UniProt P33261)
Sequence (P33261 whole entry, looked up): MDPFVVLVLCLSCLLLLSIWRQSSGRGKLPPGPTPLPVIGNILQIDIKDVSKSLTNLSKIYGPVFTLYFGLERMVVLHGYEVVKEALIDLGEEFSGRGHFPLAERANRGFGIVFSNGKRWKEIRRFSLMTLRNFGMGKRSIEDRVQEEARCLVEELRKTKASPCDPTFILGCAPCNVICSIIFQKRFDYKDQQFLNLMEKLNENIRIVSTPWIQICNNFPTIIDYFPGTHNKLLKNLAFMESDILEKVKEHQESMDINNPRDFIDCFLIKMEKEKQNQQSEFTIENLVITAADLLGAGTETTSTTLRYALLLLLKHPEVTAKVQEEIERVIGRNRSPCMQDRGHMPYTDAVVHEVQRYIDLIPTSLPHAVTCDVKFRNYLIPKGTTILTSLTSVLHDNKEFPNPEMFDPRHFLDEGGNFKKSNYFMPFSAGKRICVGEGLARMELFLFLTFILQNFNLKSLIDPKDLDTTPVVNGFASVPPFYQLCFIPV
Experiment: Cytochrome P450 Family 2 Subfamily C Member 19 (CYP2C19) small molecule antagonists: luciferase reporter qHTS assay (AID 1671197); also: nearly all actives have a fitted effect of over 65% in size
Conditions: P450-Glo CYP2C19 enzyme, luciferin luminescence, 1 h; series mostly up to 115 µM; activity change, negative = inhibition: at the top concentration
Method in brief: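 P450-Glo CYP2C19 screening system; proluciferin substrate; DMSO compound stocks; 10 min RT preincubation; NADPH regeneration, 1 h at 37C; luciferin detection reagent, 20 min RT; luminescence as RLU.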
% is scaled to controls: 0 for no effect and ±100 for the full control effect; potency is read from the fitted curve at half-maximal effect.

Row | SMILES | Potency | activity change, negative = inhibition
1 | CCCCCC=O | inactive | 
2 | OC[C@H]1O[C@@H]2O[C@H]3[C@H](O)[C@@H](O)[C@@H](O[C@H]4[C@H](O)[C@@H](O)[C@@H](O[C@H]5[C@H](O)[C@@H](O)[C@@H](O[C@H]6[C@H](O)[C@@H](O)[C@@H](O[C@H]7[C@H](O)[C@@H](O)[C@@H](O[C@H]1[C@H](O)[C@H]2O)O[C@@H]7CO)O[C@@H]6CO)O[C@@H]5CO)O[C@@H]4CO)O[C@@H]3CO | inactive | 
3 | CC1=CC(C)(C)Nc2ccccc21 | 75.6 µM (active) | 
4 | C=C[C@H]1CN2CC[C@H]1C[C@H]2[C@H](O)c1ccnc2ccc(OC)cc12 |  | -15.2% [at 52.9 µM] (inactive)
5 | C=CCNCC=C | 39.8 µM (active) | 
6 | CCCCCCCC/C=C\CCCCCCCC(=O)O | 71.4 µM (active) and inactive | 
7 | IC(I)I | 39.9 µM (active) and 89.4 µM (active) | 
8 | CCCCCCCCCCC(CO)CCCCCCCC (stereo not given) | inactive | 
9 | Cc1ccc(N)c([N+](=O)[O-])c1 | 39.4 µM (active) | 
10 | Nc1ccc2c(O)cc(S(=O)(=O)O)cc2c1 | 79.8 µM (active) and 50.2 µM (active) | 
11 | C=CCCCCCCCCCC | inactive | 
12 | COc1ccc2nc(N)sc2c1 | 39.9 µM (active) and 71 µM (active) | 
13 | CCO[Si](CCCNC(N)=O)(OCC)OCC | inactive and 56.4 µM (active) | 
14 | FC(F)(F)C(Cl)Br (stereo not given) |  | 9.14% (inactive)
15 | C=CC(=O)OCCCC | inactive | 
16 | Cc1ccc([N+](=O)[O-])c(C)c1 | 8.94 µM (active) and inactive | 
17 | CCC(=O)O[C@H]1[C@H](O[C@@H]2[C@@H](C)[C@H](O[C@H]3C[C@@](C)(OC)[C@@H](O)[C@H](C)O3)[C@@H](C)C(=O)O[C@H](CC)[C@@](C)(O)[C@H](O)[C@@H](C)C(=O)[C@H](C)C[C@@]2(C)O)O[C@H](C)C[C@@H]1N(C)C | 47.1 µM (active) and inactive | 
18 | CC(=O)Nc1ccc2c(c1)Cc1cc(NC(C)=O)ccc1-2 | inactive | 
19 | COc1cc([C@H]2Oc3cc([C@H]4Oc5cc(O)cc(O)c5C(=O)[C@@H]4O)ccc3O[C@@H]2CO)ccc1O |  | 15.4% [at 52.9 µM] (inactive)
20 | Cc1ccc(S(=O)(=O)NCl)cc1 |  | -16.8% (inactive)
21 | CN(C)C | inactive | 
22 | OC[C@@H](O)[C@@H](O[C@@H]1O[C@H](CO)[C@H](O)[C@H](O)[C@H]1O)[C@H](O)[C@@H](O)CO | inactive | 
23 | c1ccc2c(c1)ccc1cc3c(ccc4ccccc43)cc12 | inactive | 

Target: Cytochrome P450 2C9 (Homo sapiens) (UniProt P11712)
Sequence (P11712 whole entry, looked up): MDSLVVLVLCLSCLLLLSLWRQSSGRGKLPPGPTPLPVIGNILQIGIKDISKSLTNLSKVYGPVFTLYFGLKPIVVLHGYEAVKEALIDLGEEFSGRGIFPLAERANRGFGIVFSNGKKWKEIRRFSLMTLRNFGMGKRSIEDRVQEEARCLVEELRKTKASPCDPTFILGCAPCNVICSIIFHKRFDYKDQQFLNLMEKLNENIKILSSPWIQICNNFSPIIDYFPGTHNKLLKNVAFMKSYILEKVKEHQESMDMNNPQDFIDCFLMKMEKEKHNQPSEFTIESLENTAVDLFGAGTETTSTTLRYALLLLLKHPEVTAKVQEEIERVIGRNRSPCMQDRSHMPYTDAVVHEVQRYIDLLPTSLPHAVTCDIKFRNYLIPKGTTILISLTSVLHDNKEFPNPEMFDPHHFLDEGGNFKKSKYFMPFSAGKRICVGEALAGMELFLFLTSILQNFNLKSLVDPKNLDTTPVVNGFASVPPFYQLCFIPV
Experiment: Cytochrome P450 Family 2 Subfamily C Member 9 (CYP2C9) small molecule antagonists: luciferase reporter qHTS assay (AID 1671198); also: nearly all actives have a fitted effect of over 50% in size
Conditions: P450-Glo CYP2C9 enzyme assay, luciferin luminescence; series mostly up to 115 µM; activity change, negative = inhibition: at the top concentration
Method in brief: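 CYP2C9 activity was measured with a P450-Glo proluciferin substrate. Enzyme–substrate mix was held with compound for 10 min at room temperature, then NADPH regeneration solution was added for 1 h at 37C. Luciferin product was read as luminescence.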

Row | SMILES | Potency | activity change, negative = inhibition
24 | CC(=O)Oc1c(C)c(C)c2c(c1C)CC[C@@](C)(CCC[C@H](C)CCC[C@H](C)CCCC(C)C)O2 | inactive | 
25 | CCCCCCC(C)O (stereo not given) |  | -1.99% (inactive)
26 | Oc1c(Cl)ccc(Cl)c1Cl | 35.5 µM (active) and 35.6 µM (active) | 
27 | NCCOCCO | inactive | 
28 | O=[Se](O)O | 7.11 µM (active) | 
29 | Brc1nc2ccccc2s1 |  | -16.9% (inactive)
30 | Cc1ccc(C(C)(C)C)c(O)c1 | 34.4 µM (active) and 71 µM (active) | 
31 | CC(=O)[C@@]1(O)CC[C@H]2[C@@H]3C[C@H](C)C4=CC(=O)C=C[C@]4(C)[C@@]3(F)[C@@H](O)C[C@@]21C | 10 µM (active) and 6.92 µM (active) | 
32 | CC(=O)O[C@]1(C(C)=O)CC[C@H]2[C@@H]3C=C(Cl)C4=CC(=O)CC[C@]4(C)[C@H]3CC[C@@]21C | 20 µM (active) and 15.5 µM (active) | 
33 | C/C=C/C(=O)N(CC)c1ccccc1C | 39.9 µM (active) | 
34 | CC[C@]12CCCN3CCc4c(n(c5ccccc45)[C@@](O)(C(=O)OC)C1)[C@@H]32 | inactive | 
35 | CC1(C)OC(=O)NC1=O | inactive | 
36 | CC(=O)Oc1ccc(C(c2ccc(OC(C)=O)cc2)c2ccccn2)cc1 | 7.06 µM (active) and 12.3 µM (active) | 
37 | O=C(O)c1cc(=O)[nH]c(=O)[nH]1 | inactive | 
38 | CC1(C)NC(=O)N(c2ccc([N+](=O)[O-])c(C(F)(F)F)c2)C1=O | 10 µM (active) and 7.76 µM (active) | 
39 | CCCCCC=O | inactive | 
40 | OC[C@H]1O[C@@H]2O[C@H]3[C@H](O)[C@@H](O)[C@@H](O[C@H]4[C@H](O)[C@@H](O)[C@@H](O[C@H]5[C@H](O)[C@@H](O)[C@@H](O[C@H]6[C@H](O)[C@@H](O)[C@@H](O[C@H]7[C@H](O)[C@@H](O)[C@@H](O[C@H]1[C@H](O)[C@H]2O)O[C@@H]7CO)O[C@@H]6CO)O[C@@H]5CO)O[C@@H]4CO)O[C@@H]3CO | inactive and 3.76 µM (active) | 
41 | CC1=CC(C)(C)Nc2ccccc21 | 12.3 µM (active) | 
42 | C=CCNCC=C |  | -17.8% (inactive)

Row | SMILES | Potency | activity change, negative = inhibition
43 | CCCCCCCC/C=C\CCCCCCCC(=O)O |  | 4.76% (inactive)
44 | IC(I)I | 35.5 µM (active) and 63.3 µM (active) | 
45 | CCCCCCCCCCC(CO)CCCCCCCC (stereo not given) | inactive | 
46 | Cc1ccc(N)c([N+](=O)[O-])c1 | inactive | 
47 | Nc1ccc2c(O)cc(S(=O)(=O)O)cc2c1 | 71 µM (active) | 
48 | C=CCCCCCCCCCC | inactive | 
49 | COc1ccc2nc(N)sc2c1 | 39.9 µM (active) | 
50 | CCO[Si](CCCNC(N)=O)(OCC)OCC | inactive | 
51 | FC(F)(F)C(Cl)Br (stereo not given) | inactive | 
52 | C=CC(=O)OCCCC |  | -12.1% (inactive)
53 | Cc1ccc([N+](=O)[O-])c(C)c1 |  | -11.3% (inactive)
54 | CCC(=O)O[C@H]1[C@H](O[C@@H]2[C@@H](C)[C@H](O[C@H]3C[C@@](C)(OC)[C@@H](O)[C@H](C)O3)[C@@H](C)C(=O)O[C@H](CC)[C@@](C)(O)[C@H](O)[C@@H](C)C(=O)[C@H](C)C[C@@]2(C)O)O[C@H](C)C[C@@H]1N(C)C | 37.4 µM (active) and inactive | 
55 | CC(=O)Nc1ccc2c(c1)Cc1cc(NC(C)=O)ccc1-2 |  | -12.6% (inactive)
56 | COc1cc([C@H]2Oc3cc([C@H]4Oc5cc(O)cc(O)c5C(=O)[C@@H]4O)ccc3O[C@@H]2CO)ccc1O | 10 µM (active) and 8.71 µM (active) | 
57 | Cc1ccc(S(=O)(=O)NCl)cc1 | inactive and 75.1 µM (active) | 
58 | CN(C)C | inactive | 
59 | OC[C@@H](O)[C@@H](O[C@@H]1O[C@H](CO)[C@H](O)[C@H](O)[C@H]1O)[C@H](O)[C@@H](O)CO |  | 5.08% [at 53 µM] (inactive)
60 | c1ccc2c(c1)ccc1cc3c(ccc4ccccc43)cc12 | inactive | 
